Source: the supplement of paper PMC3724861
The sample as a whole holds a higher share of hits than the screen did. How many sequences the whole screen found active is unknown.

system: T1, Caupolican (Caup) homeodomain DNA-binding domain; test: PBM E-score (8-mer, recovered from the published 9-mer minima) (E-score (dimensionless, -0.5 to 0.5)); Drosophila protein; higher = stronger relative binding preference, active = 0.31 or more
T1 sequence: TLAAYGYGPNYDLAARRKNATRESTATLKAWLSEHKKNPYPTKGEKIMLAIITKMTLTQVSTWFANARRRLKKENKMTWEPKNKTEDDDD
Method in brief: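 Caup's homeodomain DNA-binding domain (residues 214-303) was made by in vitro transcription and translation and applied at 100 nM to custom-designed protein binding microarrays. Each value is an enrichment score that gives relative binding preference for a short DNA word, with higher meaning stronger. The 8-mer values were recovered from published 9-mer scores, each of which was the minimum of its two constituent 8-mer scores. A cutoff of 0.31 marks candidate sites.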

PBM E-score, inactive:
GTCATGCA 0.111
ACGAAGTA 0.0633
AGTGCTTG 0.116
GGCATGGA -0.0635
CTGTTAAA 0.108
CTTAATCA 0.013
GTAAGAGA 0.016
CAACCTGG 0.0642
GTCGTGGA -0.0165
AACATCTC 0.254
AACACGTT 0.292
AAAGGTGC -0.0982
CACATGAA 0.226
ACATAAGG 0.2
CCGAGTAG -0.0123
GAGCTAAC -0.0389
AGTGAAAC 0.108
CAAACACA 0.265
ATGGGAAC 0.0233
AGTGGCCG -0.226
CAGCTCAA -0.125
CTAGACAA 0.0936
AAATGTCT 0.106
GAGCTCTA -0.0532
TTACTCAA 0.0597
CCAAAAAG -0.00726
GCAGTCCC -0.194
AGTCACAG 0.0714
AGTGCGCC -0.17
AGCTTGTC 0.261
AAAACATC 0.305
GCCATGCA -0.0297
ACAATGTA 0.285
ATCAGTAC 0.201
GGACACAA 0.204
CCATGGCA -0.0986
GAACTACC 0.0628
CCCCATGC -0.233
AATGTAAG 0.214
CTCCCGAA -0.138
AAGTCACA 0.0474
ACTTGTCG 0.266
GATGTATA 0.295
AGAGTGCG -0.148
GATGCATA 0.0414
GGTGTAAA 0.24
ATACGATA 0.186
ACTGTAAG 0.147
CTGTTACC 0.142
CGGTAGGC -0.149
AAACATAC 0.292
ACGGCTTG -0.133
ACGACATC 0.26
AAATAACT 0.19
CACAAGAA 0.0855
GGCTTGCA -0.0355
ATGACAGC 0.202
GAGTGCAA 0.065
ACAAATGA 0.154
CTGCTAGC -0.102
GTGTCAAC 0.272
CCCGTGAA -0.0554
ACGCATAT 0.103
CGGAGTGC -0.159
AAACATAG 0.267
ACGGGTTC -0.0477
GCGCCGAC -0.199
AGGAAGGA -0.0149
GATTTGCA 0.0416
AGATCGGA 0.0416
ATGGGTCG -0.0702
GGTTGTGA 0.0824
ACCACCAC 0.0458
ATCGGTAC 0.0373
CTGTAAAG 0.0792
CCATATAA 0.0843
CGATTACG 0.101
CTGTCGTA 0.124
CCGGGAGC -0.282
CTGTTAAC 0.117
CGACAACG 0.168
CACTTGGA 0.0572
GATCAGGC -0.0491
GTGTGTTA 0.275
GCATCTAC 0.0527
ATTGCGGC -0.0444
GATGAATC 0.106
CCCGTCGG -0.289
AACAAGCG 0.237
AGCGACAC 0.188
AAAAGTAT 0.121
CCCTTACA 0.152
ATAGATAT 0.169
TACGCTCA -0.00447
AGGAACGC -0.132
GTTTGTCA 0.187
GAGCGGCA -0.199
CTGTTATC 0.103
ACCTTAAA -0.0366
CATACACA 0.309
GACAAAAC 0.137
AACACACG 0.248
AGGTAACT 0.0502
GTCGCGAA 0.00326
ACATTACT 0.227
GATTGACA 0.276
AATATGTC 0.297
ACGCAATC -0.0194
GACTCGCA -0.115
CACTACAC 0.206
CTACACGA 0.295
CTATGTCA 0.307
ATACAACC 0.258
CAATGTAG 0.182
GATATGGC -0.0691
AGATGTTG 0.203
CTCTGAAG -0.17
GACGTGGA -0.0891
AACATAGT 0.287
ACGGACCC -0.139
AACTCGGG -0.0964
GGAGGGAA -0.186
AGTGGGTC -0.178
ATATAACC 0.0533
GACATATA 0.305
GTGTACCA 0.308
ACAGTACT 0.18
GCGTGTGA 0.0667
ACAAGGAA 0.247
GCCTTGCA -0.0717
ATGATGGA 0.0619
CTAATAAG 0.0971
TAACTTCA 0.137
GTACACCA 0.238
AACATACC 0.303
AGATACGC -0.121
CCAATGGA -0.156
AGGACATC 0.233
GTGACCGA -0.0686
GGATACCC -0.15
GCAGGTTA -0.0457
ACGTTTGG 0.0157
CTGTAAAC 0.18
GCCGCCCA -0.275
GGGTAACA 0.216
CATTACCA 0.119
CCAACAAG 0.196
AGATACAA 0.296
ATAAACAG 0.147
ATGAACAG 0.22
AATTAAAA 0.0931
CCCATGCA -0.119
AAGTTTGC 0.0221
AGGGCCGC -0.251
AGATTAGC -0.0125
TGCGATAA 0.101
CTGTTCAA 0.0792
AGTTTCAG -0.0628
GCACACAC 0.0659
CCTACATA 0.153
ACGTTGTA 0.291
GATATGAA 0.0673
ATAGACAG 0.16
AACAATGA 0.244
CTACATTC 0.119
TAATGTGA 0.141
AAAAAAGA -0.0444
GCAGAAGA -0.113
CATATGTC 0.277
CGATGTAG 0.179
CTGTGTAA 0.294
CTTGGGTA -0.0204
TTATCAAA 0.109
AACAAACT 0.23
AGGTTAAT 0.0346
CCATATTC 0.011
AAAACTCC -0.138
AACTACAG 0.177
AACGTGTC 0.257
CTGTCAAC 0.186
ATTGTCCA 0.1
AGGTAATA 0.0994
CTGTATAC 0.246
CCATATGG -0.073

PBM E-score, active:
TCGTGTAA 0.363
CTGGTACA 0.319
AACAAGAT 0.334
GACATAAC 0.325
ACGACAAG ≥ 0.317
CGTGTAAC 0.321
ATGTATCG 0.337
GTACATAA 0.361
CATGTCAA 0.422
CTGACAAG 0.341
CTTGTGTA ≥ 0.341
GCCTTGTA 0.321
ATGTTTAA 0.367
ACTACAAC 0.363
ATGTAGTA 0.372
GAACATAC 0.331
ACATGTTC 0.455
ACATATCA ≥ 0.321
ACAATGTC 0.316
TAACAACA 0.406
AACGTACA ≥ 0.337
ATTAACAC 0.326
ATGACAAC 0.375
CTCATGTA 0.377
ATGTAATG 0.37
ATGTATTG 0.344
AAATATGT 0.335
AATGAACA 0.317
AACATGAC 0.42
GTAACAAC 0.341
GACATGCC 0.35
TGACAACA 0.377
GGTGTACA 0.327
AGCGTGTA 0.355
GTGTAGTA 0.357
ATATGACA 0.336
AGTACAAG 0.416
AGGTAACA 0.327
TATTACAA 0.341
TAATTACA 0.335
CATGTCAG 0.413
ACATAAAT 0.318
CGAACATA 0.343
GATGTACA 0.404
GAACACAA 0.317
TAACATGA 0.424
